# High-throughput results (PubChem BioAssay)
# GPR151 activ: human GPR151 activation. PathHunter beta-arrestin GPR151 cells, luminescence. activation, % at 11.2 µM. 1% of 650,000 active. AID 1508602; in the data active = activation above about 4.9%;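 note: 0% = median of compound wells and 100% = cells with positive control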
# Target sequence (Q8TDV0 whole entry, looked up): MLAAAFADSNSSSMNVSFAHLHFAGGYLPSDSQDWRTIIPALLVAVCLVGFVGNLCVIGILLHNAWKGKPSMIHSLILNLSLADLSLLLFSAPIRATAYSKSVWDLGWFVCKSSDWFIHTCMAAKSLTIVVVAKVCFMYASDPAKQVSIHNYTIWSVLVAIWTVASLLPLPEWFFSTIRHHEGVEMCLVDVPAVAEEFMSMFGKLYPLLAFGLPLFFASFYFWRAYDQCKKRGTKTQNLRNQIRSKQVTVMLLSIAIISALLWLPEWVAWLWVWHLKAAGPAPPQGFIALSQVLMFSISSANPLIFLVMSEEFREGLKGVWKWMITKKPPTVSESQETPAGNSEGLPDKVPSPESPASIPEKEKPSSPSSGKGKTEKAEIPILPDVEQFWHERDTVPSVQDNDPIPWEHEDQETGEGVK
# FBW7 activator: human FBW7 E3 ligase activation, primary screen; Q969H0; AlphaScreen FBW7–phospho-cyclin E peptide binding, activator screen; normalized activity (activation), % at 26.1 µM; 0.13% of 650,000 active; AID 1259310; in the data active = normalized activity above about 1.9%;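 note: purified mutant Fbw7 with reduced substrate affinity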
# TEAD-YAP block: TEAD-YAP interaction inhibition | inhibition, % at 9.12 µM | HEK-TIYL cells, TEAD-Gal4/YAP UAS-luciferase luminescence | AID 1259422 | 1.4% of 640,000 active; in the data active = inhibition above about 32%;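 note: 0% = median of test compound wells and 100% = reference inhibitor wells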
# MITF primary: inhibitors of human MITF; AlphaScreen MITF homodimerization, bead proximity signal; inhibition, % at 2.6 µM; 0.91% of 650,000 active; AID 1259374; O75030; in the data active = inhibition above about 50%;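 note: 0% = vehicle wells with protein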
# * = called active by the depositor. Compounds with a hit are over-represented: about 3.5% of the library has one in this group of screens.
SMILES,GPR151 activ,FBW7 activator,TEAD-YAP block,MITF primary
COCCNC(=S)N/N=C/c1ccc(N2CCOCC2)cc1,-1,0,64*,-1
OCCOCCNc1ncnc2ccc(Br)cc12,0,0,21,3
COC(=O)C1=CN(CCc2ccccc2)C=C(C(=O)OC)C1c1cc(OC)c(OC)c(OC)c1,-1,2.6*,2,11
Cc1cc2ccccc2n2c(SCC(=O)Nc3ccccc3N3CCOCC3)nnc12,0,0,6,7
CCOc1cc(/C=C2\C(=O)NC(=O)N(c3ccccc3Cl)C2=O)cc([N+](=O)[O-])c1O,0,0,-4,5
COc1ccc(/C=N/Nc2ccc3ccccc3n2)c(OC)c1OC,-1,0,-40,4
COC(=O)CSc1nnc(NC(=O)c2ccc(C(C)(C)C)cc2)s1,-1,0,22,3
N#Cc1cc2c(nc1SCC(=O)Nc1ccccc1F)CCCCC2,-1,0,-13,-3
CCc1ccc(CCC(=O)Nc2ncc(Cc3ccccc3F)s2)o1,-1,0,15,11
COC(=O)c1ccc(CSc2nc3sc(C)c(C)c3c(=O)n2-c2ccccc2)cc1,-1,0,0,17
COc1ccc(C(=O)Nn2c(C3CC3)nc3ccccc3c2=O)cc1,0,0,-1,7
CN(C)CCn1c2ccccc2c2cnc(N)c(C#N)c21,2,0,93*,3
Cc1cnc(Nc2ccc(N3CCOCC3)cc2)nc1NCc1ccccc1,1,0,37*,30
CNC(=O)c1ccccc1Nc1cc(Nc2ccc(N3CCOCC3)cc2OC)ncc1Br,0,0,9,14
C=CCc1cccc(/C=N/NC(=O)c2ccc(OC)cc2)c1O,0,1,50*,11
Cc1cc(NC(=O)/C(=C/c2cccc([N+](=O)[O-])c2)NC(=O)c2cccs2)ccc1Br,1,0,2,-11
COC(=O)c1ccccc1NC(=O)C/C(C)=N/NC(=O)CC#N,3,0,2,7
O=C(NCCN1CCOCC1)c1ccnc(-c2ccc(N3CCOCC3)nc2)c1,0,0,-15,15
Cc1ccc(N(C)c2c(-c3ccccc3)c(=O)c2=O)cc1,0,0,-2,1
N#Cc1c(-c2ccccc2F)c(C#N)c2nc3ccccc3n2c1N,0,0,42*,-15
O=C(Nc1noc2ccccc12)c1ccc(F)cc1,-12,0,44*,-7
Cc1[nH]c(=O)[nH]c(=O)c1/C=N/NC(=O)c1cc2ccccc2o1,1,0,1,17
COc1c(O)ccc(/C=N/NC(=O)COc2ccccc2C)c1[N+](=O)[O-],3,0,-8,-5
N#CC1CCCc2c1[nH]c1ccc(Cl)cc21 (stereo not drawn),2,0,39*,-1
COc1cc(Nc2nc(NC3CC3)c3ncn(Cc4ccc(C(F)(F)F)cc4)c3n2)cc(OC)c1OC,-1,0,47*,21
SMILES,GPR151 activ,FBW7 activator,TEAD-YAP block,MITF primary
COC(=O)c1ccc(C)c(NS(=O)(=O)c2ccc(Cl)cc2)c1,-1,0,54*,-6
CC(C)(C)OC(=O)N1CCC(c2nc(-c3nc4ccc(-c5ccncc5)cc4[nH]3)cs2)CC1,4,0,94*,-5
COc1ccc(-c2cc(C(F)(F)F)n3nc(C(=O)NC(C)(C)C)cc3n2)cc1OC,-1,1.9*,-7,-6
O=C(CCCCCN1C(=O)c2ccccc2C1=O)NCCc1ccccc1,0,0,5,7
O=C(c1ccccc1F)N1CCN(Cc2c[nH]c3ccccc23)CC1,-1,0,16,35
Brc1ccc(-c2nnc3sc(CN4CCOCC4)cn23)cc1,0,0,2,13
COc1cc(C(=O)Nc2ccccc2-c2nc3ccccc3s2)cc(OC)c1OC,-1,0,53*,-3
Cc1cc(Nc2ccc3c(c2)OCO3)nc(-n2nc(C)cc2C)n1,-1,0,61*,-5
O=C(Nc1ccc(Oc2ccccc2)cc1)c1ccc(F)c([N+](=O)[O-])c1,0,0,57*,11
COc1ccc(-c2c(C)nn3c(NCCCN(C)C)cc(C)nc23)cc1,0,3.4*,1,20
Cc1ccc(/C=N/NC(=O)c2cc(Br)ccc2OC(C)C)o1,-2,0,46*,-17
Nc1nc(Nc2ccccc2)nc2c1ncn2-c1ccsc1,-2,0,37*,13
CCOc1ccc(C(=O)Nc2ccc(-c3nc4cc(C)ccc4o3)cc2)cc1Cl,-1,0,-1,-5
